Compounds without any hit were thinned out: in the full panel of roughly 83,000, 20% have a hit.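 Treatment: one concentration, 48 hours, 96-well format. Scoring: percent growth, with anything below 10 considered active.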 Unmarked numbers belong to inactive results. The source made the active and inactive calls.

This experiment concerns HL-60(TB) leukemia. The experiment is described as follows: NCI-60 one-dose screen, 48 h (100 = growth as untreated, 0 = no growth, -100 = all killed). The settings on record: 10 µM unless noted.
With `CCOC(=O)/C=C1\SC(=Nc2ccc(C#N)cc2)N(CCN2C(=O)/C(=C/C(=O)OCC)SC2=Nc2ccc(C#N)cc2)C1=O`, the growth was 55.5%.
For `N#Cc1c(-c2ccccc2)nc2c(c(-c3ccccc3)nn2-c2ccccc2)c1-c1ccc(N2CCOCC2)cc1`, the growth was 65.4%.
`O=C1NC(=Nc2ccc(S(=O)(=O)Nc3nccs3)cc2)S/C1=C\c1coc2ccccc2c1=O`: the growth was 107%.
The same measure for `CN(C)c1ccc(N=C2C=CC(=O)c3ccccc32)cc1`: 82.2%.
With `CCOC(=O)C1=C(C)C(Cl)=N/C1=C\c1[nH]c(Cl)c(C)c1C(=O)OCC` the figure was 95%; with `CCn1cc(C2NC(=O)c3ccccc3N2)c2cccc(C)c21` (stereo not given), -56.2% (active).
With `CC(Cc1ccco1)C(=O)NC(N)=O` (stereo not given) the figure was 87.5%.
Turning to `CN(C)C(=S)SCN1C(=O)c2ccc([N+](=O)[O-])cc2S1(=O)=O`, the growth was 75.3%.
As for `CN1CCN(c2ccc3nc4c(nc3c2C(F)(F)F)C(=O)c2ncccc2C4=O)CC1`, the growth was -50.4% (active).
Consider `CCOC(=O)c1cc(C(=O)c2cc(OC)c(OC)c(OC)c2)n2c1ccc1c3cccnc3ccc12`, for which the growth was 13.3%.
For `Nc1nnc2cc(Cl)ccc2n1`, the growth is 145%.
Consider `COc1cc2nc(N3CCCC3)nc(NCCc3ccccc3)c2cc1OC`, for which the growth was -53.6% (active).
For `CCOC(=O)C(CC(c1ccccc1)N1CCCCC1)[N+](=O)[O-]` (stereo not given), the growth was 73.4%.
The same measure for `O=C1OCC2=C1C(c1cccc(Br)c1)c1cc3c(cc1N2CCO)OCCO3` (stereo not given): -23.7% (active); for `COc1ccc(/C=N/NC(=O)Cn2c(-c3ccc(S(C)(=O)=O)cc3)nc3ccccc32)cc1`: 161%.
